Most compounds without a hit are left out; they make up all but 2.1% or so of the library.
Mot1-301 SUMO: yeast Mot1-301 growth rescue at high temperature, primary screen, SUMOylation pathway inhibitor project, S. cerevisiae, ATP luminescence, 38.5C; S. cerevisiae Mot1-301 growth rescue; percent above DMSO median, 100 means doubled; growth rescue, % at 18.8 µM; hit rate 1% among 320,000; AID 2716, 2010;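 active = every valid replicate shows activation above 250% relative to neutral control wells; inactive = the rest, any valid replicate at or below 250%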;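 note: OY570 slx delta 5 strain wells were the positive control but not used for scaling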
IDE act: human IDE activators in live cells, primary screen, fluorescence polarization, HEK cells, FAbeta-B substrate; activation, % at 5.96 µM; FAbeta-B cleavage; 0% vehicle, 100% cell-free pure enzyme wells; AID 493087, 2011; hit rate 0.073% among 340,000;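 active = activation above the mean of all tested compounds plus 3 SD, set per screening campaign, cut at about 17% in these data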
IDE inh: human IDE inhibitors in live cells, primary screen, fluorescence polarization, HEK cells, FAbetaB substrate; FAbetaB cleavage; hit rate 0.41% among 320,000; Insulin-degrading enzyme (Homo sapiens), P14735; inhibition, % at 5.59 µM;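 active = percent inhibition above the average of all tested compounds plus 3 SD, set per screening campaign, cut at about 16% in these data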;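 note: IDE supplied by intact live HEK cells; FP after avidin binding of uncleaved biotin substrate so inhibition keeps polarization high; 0% = DMSO wells and 100% = 60 µM reference IDE inhibitor Ii1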
LANA-H2B inh: blockers of LANA interaction with H2A/H2B – biochemical, FP readout, HTS, primary screen; Protein LANA1 (Human herpesvirus 8 type P (isolate GK18)), Q9QR71; cell-free LANA-H2A/H2B peptide, fluorescence polarization; inhibition, % (concentration not given with the values); hit rate 0.6% among 320,000; AID 2629, 2010; in the data active = inhibition mostly above about 10%, no sharp cut-off; inactive = mostly below about 6.7%
HDAC3 inhib: HDAC3 deacetylase inhibitors, primary screen, biochemical, fluorescence, cell-free homogeneous; hit rate 0.15% among 320,000; recombinant HDAC3, fluorogenic peptide/trypsin coupled; inhibition, % at 8.3 µM; in the data active = inhibition above about 26%, passing the limit was not always enough
Yeast Mot1 SUMO: growth restoration of Mot1-301 yeast on galactose, dose response, SUMO pathway inhibitor project, whole organism, S. cerevisiae, ATP luminescence, cherry-picked samples; shares compounds with Mot1-301 SUMO; S. cerevisiae Mot1-301 galactose growth, 24 h; -100 = growth of slx-deleted rescue strain; 2,300 tested, under 10 active; growth activity, percent, % at 42 µM;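 active = Signal drops as the depositor expects, and the fitted half-maximal dose is no more than ten times the top valid tested dose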;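 note: more negative values mean stronger growth rescue toward the control strain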
* = called active by the depositor; ? = inconclusive; nt = not tested or not shown; + = active, no number; ! = not confirmed by another sample.

SMILES	Mot1-301 SUMO	IDE act	IDE inh	LANA-H2B inh	HDAC3 inhib	Yeast Mot1 SUMO
CC(=O)Nc1cccc(NC(=S)Nc2ccc(F)cc2F)c1	605*	4	6	-1	-5	0
Cc1cccc(N(Cc2ccccc2)C(=O)CSC(C)C(=O)Nc2cc(C)on2)c1 (stereo not given)	555*	1	-3	-2	-3	0
CC(=O)NCc1c(Cl)cccc1-n1cccc1	785*	5	-4	-2	0	0
Cc1nnsc1C(=O)N1CCC(CO)(Cc2ccccc2Cl)CC1	+	3	5	2	nt	1
Cc1cc(C)n2nc(SC(C)C(=O)Nc3ccccc3F)nc2n1 (stereo not given)	-13	2	2	3	9	nt
Nc1ccn(C2CCCCO2)c(=O)n1 (stereo not given)	nt	3	nt	nt	nt	nt
Nc1ccc(N2CCN(c3ccc(F)cc3)CC2)cc1	903*	1	-1	3	0	0
Cc1ccc(C(=O)c2oc3ccc(Cl)cc3c2NC(=O)CN2CCN(C)CC2)cc1	-11	2	0	0	5	nt
CC(/C=C\c1cccnc1)=C/C(=O)O	-10	3	-4	6	10	nt
CN(C)CCOC(c1ccc(Cl)cc1)c1ccccn1 (stereo not given)	974*	2	-1	-3	-2	0
O=C(CN1CCc2ccccc21)NN1CC(=O)N(c2ccc(Cl)cc2)CC1=O	484*	2	-1	-5	-8	-1
c1ccc(-c2nc(NCc3ccco3)c3ccccc3n2)nc1	505*	-2	0	2	?	0
CCOc1ccccc1/C=N\Nc1cnn(Cc2ccccc2)c(=O)c1Cl	+	-2	2	6	11	0
COc1cc(N)c(Cl)cc1C(=O)OCC(=O)N(C)C1CCCCC1	-12	2	-2	-5	6	nt
Cc1ccc(N=c2ssnc2Cl)cc1	471*	-17	-2	1	2	-1
CCn1c(SC(=O)NC2CCCCC2)nnc1-c1cccs1	525*	-2	3	1	-18	0
CC1(C)S[C@@H]2[C@H](NC(=O)[C@H](N)c3ccccc3)C(=O)N2[C@H]1C(=O)O	-8	5	2	1	1	nt
COc1cccc(NC(=O)CN(C)C(=O)/C=C/c2cn(-c3ccccc3)nc2-c2ccc(C)cc2)c1	-8	-3	3	-4	14	nt
CC(C)(C)Cc1nc(-c2ccccn2)no1	392*	1	0	1	0	0
Cc1c(Cl)cccc1NC(=O)Cn1c(CCC(=O)O)ccc1-c1ccccc1	429*	3	1	-3	2	-1
CCCN(CC(=O)Nc1ccccc1C)C(=O)Cc1c[nH]c2ccccc12	nt	-1	nt	nt	nt	nt
CC(C)C(NC(=O)c1ccccc1)C(=O)NCC(c1ccccc1)N(C)C (stereo not given)	+	3	-3	1	5	0
CC(C)[N+]1(C)[C@@H]2CC[C@@H]1CC(OC(=O)C(CO)c1ccccc1)C2 (stereo not given in full)	371*	5	3	-4	2	0
COc1ccc(OC)c(N(CC(=O)NC2CCCCCC2)S(=O)(=O)c2ccc(C)cc2)c1	38	2	-1	-1	8	nt
CCCNC(=O)Cn1c(=O)/c(=C/c2ccc(-c3cccc([N+](=O)[O-])c3)o2)s/c1=C\C(=O)C(C)(C)C	nt	4	nt	nt	nt	nt
CC1CCCCN1CCCNC(=O)C1CCCN(c2ncnc3c2nc2n3CCCCC2)C1 (stereo not given)	-13	6	4	0	0	nt

Source: PubChem BioAssay
